# Measured values: PubChem BioAssay (NCI)
# Several values for one entry are separate records, joined by “and”; a condition that tells them apart may be missing. Identical values can stand only once. This is part of a sample that, as a whole, favours compounds with a hit. Of some 83,000 tested, about 20% had one in any assay.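 The endpoint reported here, percent growth, reads 100 for growth as untreated, 0 for no net growth and -100 for all cells dead.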 Activity calls are given as the source filed them. How the source made its calls: active means growth percent below 10; inactive means the rest.
# Tested on: MDA-MB-468 breast
# Test: NCI-60 one-dose screen, 48 h (100 = growth as untreated, 0 = no growth, -100 = all killed)
# Conditions: 10 µM unless noted
row,SMILES,growth
1,Cc1nc2sc(C(=O)Nc3ccccc3)c(N)c2cc1C(=O)c1ccccc1,9.68% (active)
2,CCN(CC)CCc1nc(-c2ccccc2)no1,-1.63% (active) and 78.5% (inactive)
3,N#Cc1c(N)nc2c(C#N)c(NC(=O)c3ccccc3)nn2c1-c1ccccc1,94.1% (inactive)
4,Nc1cc(C(=O)O)cc(-n2c(O)c(C=C3N=c4ccccc4=N3)sc2=S)c1,105% (inactive)
5,COc1ccc(-c2nc3cc(C(=O)Nc4cc(OC)c(OC)c(OC)c4)ccc3n2C2CCCCC2)cc1,128% (inactive)
6,CCOC(=O)c1cc(C(=O)c2cc(OC)cc(OC)c2)n2ncccc12,26.3% (inactive)
7,Cc1ccc(-c2csc(/N=C3\C(=O)Nc4ccccc43)n2)cc1,-12.5% (active)
8,O=C1C=CC(=O)c2c1nc1n2CCCC1,90.2% (inactive)
9,CN(C)CCCN1c2ccccc2Sc2ccc(C(F)(F)F)cc21,-76.9% (active)
10,COc1cc2oc(-c3ccc(NC(=O)c4ccccc4)cc3)cc(=O)c2c(OC)c1OC,96.5% (inactive)
11,C[n+]1ccc(Nc2ccc(NC(=O)c3ccc(Nc4cc[n+](C)c5ccc(N)cc45)cc3)cc2)cc1,94.8% (inactive)
12,COC(=O)C1OC1c1cc([N+](=O)[O-])ccc1OC (stereo not given),76.2% (inactive)
13,Cc1nn(-c2nc3ccccc3[nH]2)c2c1C(c1ccc(OCC(N)=O)cc1)CC(=O)N2 (stereo not given),108% (inactive)
14,O=P(O)(O)OCC(O)CO (stereo not given),100% (inactive)
15,CC(C)n1c(NCCc2ccc(O)c(O)c2)nc2c1c(=O)n(C)c(=O)n2C,73.8% (inactive)
16,CCOCCc1c(O)nc(SC)[nH]c1=O,82.5% (inactive)
17,CC(=O)OC[C@H]1OC(Sc2sc(C(=O)c3ccc(C)cc3)c(N)c2-c2nc3ccccc3s2)[C@H](OC(C)=O)[C@@H](OC(C)=O)[C@@H]1OC(C)=O (stereo not given in full),75.4% (inactive)
18,O=[N+]([O-])c1ccc(-c2ncc(-c3ccc(Br)cc3)o2)cc1,102% (inactive)
19,CCc1nnc(NC(=O)c2ccoc2COc2ccccc2)s1,52.7% (inactive)
20,CNCc1cccc2c1OCCCCCCC(C)(O)CC(C)(C)S(=O)(=O)c1ccc(cc1)-c1cnc(N)c(n1)C(=O)N2 (stereo not given),-54.1% (active)

row,SMILES,growth
1,COc1ccc(/C=C2\COc3ccc(-c4ccccc4)cc3C2=O)cc1O,14.6% (inactive)
2,COc1ccc(C2C(C#N)=C(N)Oc3c2sc2c(C)cccc32)cc1 (stereo not given),8.47% (active)
3,CCCCCCCCCCCCCCCCCC1=NC(C)(C)CN1CCO,-69% (active)
4,COc1ccc2nc(NC(=O)/C(=C/c3cc(OC)c(OC)c(OC)c3)c3ccc(OC)c(OC)c3)sc2c1,109% (inactive)
5,CC(C)=CCC[C@](C)(O)[C@H]1CC[C@]2(C)[C@@H]1CC[C@@H]1[C@@]3(C)C/C(=C/c4cccc([N+](=O)[O-])c4)C(=O)C(C)(C)[C@@H]3CC[C@]12C,84.3% (inactive)
6,O=C(NCCNC(c1ccccc1)C(NCCNC(=O)c1ccccc1)c1ccccc1)c1ccccc1 (stereo not given),81.5% (inactive)
7,O=C(NCCO)Nc1ccc(-c2nc(N3CCOCC3)c3cccn3n2)cc1,-24.2% (active)
8,COc1cc2c(cc1O)[C@@]1(C)[C@H](c3ccccc3Br)OC(=O)N1CC2,61.1% (inactive)
9,COc1ccc2nc(-c3c(-c4ccccc4)nc4ncccn34)[nH]c2c1,89.4% (inactive)
10,COc1cc2c(cc1-c1c(C)noc1C)ncc1nc(C3CC3)n([C@H](C)COC(F)F)c12,46% (inactive)
11,CCCN=C1NC(=O)/C(=C/c2nc(-c3ccc(OC)cc3)n3ccccc23)S1,101% (inactive)
12,FC(F)(F)c1cc(-c2nnc3n2N=C(N2CCCC2)CS3)cc(C(F)(F)F)c1,66.3% (inactive)
13,CCCCC(=O)c1ccc(OC)cc1,85.2% (inactive)
14,O=[P@@]1(c2ccccc2)O[C@H](COCc2ccccc2)[C@@H](OCc2ccccc2)[C@H](OCc2ccccc2)[C@H]1NCc1ccccc1,14% (inactive)
15,O=C1CSC(=S)N1/N=C/c1ccc(Cl)s1,105% (inactive)
16,CCOC(=O)C1=NNC(c2ccc(Cl)cc2)C1C(=O)N1C(=S)NC(=O)C1CC(C)C (stereo not given),102% (inactive)
17,CC1=NN(c2nc(SCC(=O)Nc3nc4ccc(C)cc4s3)nc(-c3ccccc3)c2C#N)C(=O)C1,111% (inactive)
18,CCCCC(CC)COC(C)=O (stereo not given),106% (inactive)
19,COc1ccc(CCc2nc3cc(-c4c(C)noc4C)ccc3n2CCN2CCOCC2)cc1,9.69% (active)
20,C=C(C)[C@@H]1CC[C@]2(CO)CC[C@]3(C)[C@H](CC[C@@H]4[C@@]5(C)CCCNC(C)(C)[C@@H]5CC[C@]43C)[C@@H]12,11.7% (inactive)
